The list is not random: actives were taken first. Their share in the collection is about 14%.
CRE-bla Fsk = Cell signaling CRE-BLA (Fsk stim). CHO CRE-bla reporter (cAMP response element driving beta-lactamase), forskolin EC10, beta-lactamase ratio. Potency, µM (titrated, usually from 38.2 µM), for inactives: at the top dose activity change, negative = inhibition, usual class: activators. 71,000 compounds, 2.5% hits; active means well fitted activation curve with a large enough effect in the signal ratio, with a control signal flat, not every such curve was filed as active; inconclusive means small, poorly fitted or top-dose-only effect, or effect the other way, or a change in a side signal; the % refers to the signal ratio; further: potency means the concentration at half of the fitted maximal effect; % of control where 0% means no effect
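Reporter-gene assay: CHO cells with beta-lactamase behind cAMP responsive elements, co-treated with compound and EC10 NKH 477 for 3 hours at 37 degrees Celsius. Activity came from the 460/530 nm CCF4 emission ratio.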
AID923 = qHTS Assay for Allosteric/Competitive Inhibitors of Caspase-1: Spectroscopic Profiling in AFC Spectral Region; Potency, µM (series often up to 57.5 µM), for inactives: at the top dose fluorescence increase, actives largely listed as activators; AID 923, 2007; 75,000 compounds, 1.1% hits; compound fluorescence, AFC spectral region (405/520 nm); further: potency means the concentration at half of the fitted maximal effect; 0% is about no effect
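Baseline compound fluorescence (AFC region, 405 nm ex/520 nm em) taken from the intercept of kinetic reads with 50 nM caspase-1 and 5 uM Ac-WEHD-AFC; normalized to an on-plate AFC standard curve; compounds titrated up to 57 uM.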
4MU fluor = qHTS Assay for Spectroscopic Profiling in 4-MU Spectral Region; compound autofluorescence, 340/450 nm, 4-MU equivalents; active compounds read high; 59,000 compounds, 11% hits; max dye-equivalent concentration, M; in the data active means max dye-equivalent concentration above about 10 nM; inconclusive means mostly about 1.1 nM to 9.6 nM
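Compounds in 100 mM Tris, pH 8.0, incubated 15 min at room temperature, then fluorescence read at 340 nm excitation/450 nm emission. Signal converted to 4-MU dye-equivalent concentration using an on-plate six-point 4-MU standard curve.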
HADH2 inhib = qHTS Assay for Inhibitors of HADH2 (Hydroxyacyl-Coenzyme A Dehydrogenase, Type II); 3-hydroxyacyl-CoA dehydrogenase type-2 (Homo sapiens), Q99714; Potency, µM (series often up to 57.1 µM), inactives show top-dose activity change, negative = inhibition, hits mostly inhibitors; AID 886, 2007; recombinant HADH2, NADH fluorescence, beta-hydroxybutyryl-CoA; 73,000 compounds, 3.4% hits; further: potency means the concentration at half of the fitted maximal effect; on the % scale 0 is the no-effect control and ±100 the full control effect; nearly all actives have a fitted effect of over 60% in size
Target sequence (Q99714 whole entry, looked up, one chain of several): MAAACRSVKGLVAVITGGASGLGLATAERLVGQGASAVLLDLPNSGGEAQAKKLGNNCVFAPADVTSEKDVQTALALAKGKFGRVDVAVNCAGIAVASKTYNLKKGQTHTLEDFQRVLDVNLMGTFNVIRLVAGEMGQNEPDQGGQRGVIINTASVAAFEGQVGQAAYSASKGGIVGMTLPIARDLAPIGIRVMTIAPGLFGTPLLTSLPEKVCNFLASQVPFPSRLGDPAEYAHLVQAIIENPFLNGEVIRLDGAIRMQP
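E. coli-expressed His-tagged HADH2 tested at 20 nM in alkaline Tris buffer (pH 9.0); oxidation of 90 uM beta-hydroxybutyryl-CoA with 1 mM NAD+ tracked fluorimetrically for 4 min.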
A350 fluor = qHTS Assay for Spectroscopic Profiling in A350 Spectral Region; Compound autofluorescence, 340/450 nm, Alexa 350 dye-equivalents; active compounds read high; max dye-equivalent concentration, M; 59,000 compounds, 11% hits; in the data active means max dye-equivalent concentration above about 10 nM; inconclusive means mostly about 1.1 nM to 9.6 nM
HSD17B inhib = qHTS Assay for Inhibitors of HSD17B4, hydroxysteroid (17-beta) dehydrogenase 4. 3-hydroxyacyl-CoA dehydrogenase type-2 (Homo sapiens), Q99714. recombinant HSD17B10, NADH fluorescence kinetic. Potency, µM (titrated, usually from 57.1 µM), for inactives: at the top dose activity change, negative = inhibition, hits mostly inhibitors. 75,000 compounds, 7.6% hits. AID 893, 2007;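 further: the protocol describes HADH2 (HSD17B10) and not the HSD17B4 of the title; potency means the concentration at half of the fitted maximal effect; on the % scale 0 is the no-effect control and ±100 the full control effect; nearly all actives have a fitted effect of over 70% in size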
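Activity followed as NADH fluorescence increase (ex 360, em 450 nm) every 30 seconds for 4 min, using final 90 uM beta-hydroxybutyryl CoA and 1 mM NAD+. Recombinant His-tagged enzyme, 20 nM, pH 9.0 Tris buffer, 15 min compound preincubation.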
The depositor's hits bear a star; i = inactive; u = inconclusive; x = no result given; [ ] = another dose, or the depositor's remark. Unless noted, the call rests on the fitted dose curve; in most records, active means well fitted curve in the direction sought with a large enough effect; inconclusive means small, poorly fitted or top-dose-only effect, or another doubt; inactive means no such curve, though single readings can be large; an effect the other way counts as inactive or inconclusive.

SMILES | CRE-bla Fsk | AID923 | 4MU fluor | HADH2 inhib | A350 fluor | HSD17B inhib
CCCn1c(=O)c(C(=O)Nc2ccccc2C(=O)OC)c(O)c2ccccc21 | u | 2% | 6.8e-08M* | 75% | 8.7e-08M* | -9%
CC(=O)NCCNc1ncnc2ccc(-c3ccc4c(c3)OCO4)cc12 | u | 1% | u | 16% | u | u
C[C@@H]1CCC[C@H](C)N1 | 4%[17.1 µM] | 1%[25.7 µM] | i | -4%[25.6 µM] | i | 3%[25.6 µM]
CC(=O)N1CCc2[nH]c3ccccc3c2C1 | -2% | 7% | u | -6% | u | -9%
CCCCC(C=O)NC(=O)C(CC(C)C)NC(=O)OCc1ccccc1 (centres undefined) | -21% | -3% | x | -1% | x | 9%
Cc1nn(-c2ccc(F)cc2)c2sc(C(=O)O)cc12 | 6.3µM* | 1% | i | -7% | u | -4%
COC(=O)NC(/C(C(=O)OC)=C(\C)NCc1ccccc1)c1cccc(F)c1 (centres undefined) | x | -1%[11.5 µM] | x | 23%[11.4 µM] | x | 2%[11.4 µM]
Cn1ccnc1C[C@@](C)(O)c1ccccc1 | u | 6%[11.5 µM] | i | -2%[11.4 µM] | i | 8%[11.4 µM]
O=c1c[n+]([O-])c2ccccc2n1OCc1c(F)cccc1F | -3% | -1% | 1.2e-08M* | -5% | 1.3e-08M* | u
COc1ccc(-n2c(=O)c(C)nc3cnc(Oc4cccc(Cl)c4)nc32)cc1 | u | -1% | i | -4% | i | 7%
CCn1c(/C(C#N)=C(\O)CCc2ccccc2)nc2ccccc21 | u | 4% | i | 6% | i | 6%
Cc1cn([C@H]2C=C[C@H](CO)O2)c(=O)[nH]c1=O | 3% | x | i | -5% | i | x
C/C=C\C[C@@H](C)[C@@H](O)[C@H]1C(=O)N[C@@H](CC)C(=O)N(C)CC(=O)N(C)[C@@H](CC(C)C)C(=O)N[C@@H](C(C)C)C(=O)N(C)[C@@H](CC(C)C)C(=O)N[C@@H](C)C(=O)N[C@H](C)C(=O)N(C)[C@@H](CC(C)C)C(=O)N(C)[C@@H](CC(C)C)C(=O)N(C)[C@@H](C(C)C)C(=O)N1C | x | -3% | x | 1% | x | 27%
CCCCCCc1cc2cc(C(=O)NC)c(=N)oc2cc1O | x | x | 1.7e-06M* | x | 2e-06M* | x
Oc1cc2c(c(Cl)c1O)CCNC[C@H]2c1ccccc1 | u | x | i | 0.04µM* | i | 7.9µM*
O=C(O)Cc1ccc(O)c(O)c1 | 8% | -1% | i | 0.5µM* | i | u
COc1ccc2cc(C(c3nnnn3Cc3ccc(F)cc3)N3CCCCCC3)c(=O)[nH]c2c1 (centres undefined) | u | 14% | u | 0% | u | -1%
N#Cc1nc(-c2ccccc2F)oc1NC1CCCCC1 | u | -1% | x | 32µM* | x | 13µM*
CCOC(=O)c1[nH]c2ccc(F)cc2c1NC(=O)CN1CCc2cc(OC)c(OC)cc2C1 | u | 0% | 1.1e-08M* | -18% | u | u
COCCNc1nc(-c2ccccc2Cl)nc2ccccc12 | u | 1% | i | 9% | i | 3%
COc1ccc(-c2nc3c(n2O)CCCC3=O)cc1OC | -4% | 1% | 1.2e-08M* | -8% | 1.5e-08M* | u
c1ccc2c(c1)[nH]c1c(N3CCOCC3)ncnc12 | -5% | 1% | x | -30% | x | u
CCOC(=O)c1sc(N)c(C(=O)Nc2ccc(C)cc2C)c1C | x | 4% | x | 0.1µM* | x | 32µM*
COC(=O)C1Cc2c([nH]c3ccccc23)C(C)N1 (centres undefined) | -6% | 5% | u | -4% | u | 13µM*
Cn1c(C(=O)Nc2ccc3c(c2)OCO3)cc2c(=O)n(C)c3ccccc3c21 | 1.6µM* | 1% | x | 25% | x | i
SMILES | CRE-bla Fsk | AID923 | 4MU fluor | HADH2 inhib | A350 fluor | HSD17B inhib
Cc1ccc(-c2cn3cccnc3n2)cc1NC(=O)c1ccc(Br)o1 | u | 2% | 2.6e-06M* | 25µM* | 2.6e-06M* | 25µM*
Cc1cc(O)c(-c2cc(O)c(C)cc2O)cc1O | -8%[7.6 µM] | 0%[11.5 µM] | 2e-08M* | 0.4µM* | 1.5e-08M* | 1µM*
COc1ccccc1C(=O)NC(=Nc1nc2ccccc2o1)NC(=O)c1ccccc1OC | x | x | i | x | i | x
Cc1onc(-c2c(F)cccc2Cl)c1C(=O)Nc1nc2c(s1)CCCC2 | u | 2% | 2.8e-07M* | -16% | 2.9e-07M* | 20µM*
CCn1c2ccccc2c2cc(C3C(C#N)=C(N)OC4=C3C(=O)CC(C)(C)C4)ccc21 (centres undefined) | -4% | -1% | i | -15% | i | -9%
NCCC[C@@H](CC(=O)N[C@@H]1CCCC[C@H]1C(=O)N[C@H](CC(=O)N[C@@H](CCC(=O)O)CC(=O)O)Cc1ccccc1)NC(=O)C[C@H](Cc1ccccc1)NC(=O)[C@@H]1CCCC[C@H]1N | -16% | x | x | -16% | x | x
COc1ccc2cnn(-c3ccccc3)c(=O)c2c1OC | 9% | 0% | i | -3% | i | 14%
CCOC(=O)c1ccccc1NC(=O)c1cc2sccc2n1C | u | -1% | 7.4e-08M* | 25µM* | 4.4e-08M* | 25µM*
COc1ccc(-c2cc(C(=O)Nc3c(C)nn(Cc4ccccc4Cl)c3C)no2)cc1 | u | -1% | i | 26% | i | 3%
COc1cc(OC)c2c(C)c(Cl)c(=O)oc2c1 | u | 1% | 4.5e-07M* | 108% | 4.3e-07M* | 4µM*
COc1ccc(-n2nc(C(=O)Nc3ccc4c(c3)OCO4)c3c4ccccc4n(C)c3c2=O)cc1 | 2% | 1% | 1e-08M* | 6% | 1e-08M* | -7%
O=C(c1ccco1)N1CCN(C(c2cccs2)c2sc3ncnn3c2O)CC1 (centres undefined) | -9% | -5% | x | u | x | u
COc1ccccc1-c1ccc2ncnc(NC3CCNCC3)c2c1 | 3% | 1% | i | 20% | i | u
CCN(CC)S(=O)(=O)c1ccc(NC(=O)c2ccc(NS(C)(=O)=O)cc2)cc1 | 14% | 2% | i | -14% | i | -14%
COc1ccc(N2CC(C(=O)Nc3ccc4c(c3)OCO4)CC2=O)cc1 (centres undefined) | -3% | 1% | i | -7% | i | -9%
COc1ccc(C2=Nn3c(nnc3-c3cccnc3)SC2)cc1OC | x | x | i | x | i | x
C=CCn1c(=O)c(C(=O)Nc2ccccc2C(=O)OCC)c(O)c2ccccc21 | 6% | 0% | 6.4e-08M* | 25µM* | 6e-08M* | u
Cc1ccc(C(=O)NCCNC(=O)CN2CCOCC2)cc1 | 0% | 0% | 1.7e-08M* | 2% | 1.8e-08M* | -3%
CS(=O)(=O)Nc1c(O)ccc2c1CCC[C@H]2C1=NCCN1 | -10% | -1% | x | 0% | x | -11%
CCOC(=O)c1[nH]c2ccc(F)cc2c1NC(=O)CN1CCN(C/C=C/c2ccccc2)CC1 | u | -1% | i | 10% | i | 16µM*

Bioassay records from PubChem BioAssay.
